# Bioassay records from PubChem.
# PDI turbidity: blocks human protein disulfide isomerase activity; PDI insulin aggregation turbidity, A650, 90 min; inhibition, % at 10 µM; 350,000 compounds, 0.052% hits; AID 588391;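 active = mean inhibition across replicates of 30% or more, whatever share of single replicates reach that level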
# PglD inh: blocks C. jejuni PglD acetyltransferase activity; purified PglD enzyme, DTNB colorimetric CoA detection; inhibition, % at 12.5 µM; 360,000 compounds, 0.098% hits; AID 602405; in the data active = inhibition above about 16%, passing the limit was not always enough
# ALR inh: human ALR oxidase inhibition via reduced H2O2. inhibition, % (test concentration not listed). purified ALR, DTT oxidation, H2O2 HRP-luminol luminescence. 290,000 compounds, 3.8% hits;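 active = mean replicate inhibition above about 79%, with every replicate also reaching it, limit read from the data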
# NRP1-CendR mod: NRP-1/CendR interaction modulation | O14786 | FAM-RPARPAR peptide binding to NRP-1, fluorescence polarization | inhibition, % at 25 µM | 360,000 compounds, 0.85% hits | AID 602438;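 active = inhibition or corrected inhibition above about 18%, plus a signal ratio from 0.5 to 1.5, limit read from the data, passing the limit was not always enough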
# ERp5 block: inhibitors of human ERp5. AID 651711. Q15084. 350,000 compounds, 0.05% hits. ERp5 insulin aggregation, absorbance 650 nm, 90 min. inhibition, % at 9.99 µM;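 active = mean replicate inhibition above about 25%, with every replicate also reaching it, limit read from the data, passing the limit was not always enough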
# Target sequence (Q15084 whole entry, looked up): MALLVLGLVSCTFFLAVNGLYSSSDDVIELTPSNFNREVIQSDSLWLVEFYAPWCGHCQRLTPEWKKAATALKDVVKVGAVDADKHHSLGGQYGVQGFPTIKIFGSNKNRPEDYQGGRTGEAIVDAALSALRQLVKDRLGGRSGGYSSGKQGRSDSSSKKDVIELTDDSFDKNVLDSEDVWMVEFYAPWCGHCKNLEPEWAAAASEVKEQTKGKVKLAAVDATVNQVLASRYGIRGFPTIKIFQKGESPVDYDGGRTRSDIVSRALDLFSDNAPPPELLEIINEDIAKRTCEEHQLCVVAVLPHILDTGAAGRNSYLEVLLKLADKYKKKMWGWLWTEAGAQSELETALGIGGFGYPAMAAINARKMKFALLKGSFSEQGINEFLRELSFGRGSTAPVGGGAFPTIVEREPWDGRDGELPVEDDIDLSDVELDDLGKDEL
# ARNT TACC3 PPI: disrupts binding between human ARNT and TACC3. Q9Y6A5. AlphaScreen His-ARNT PAS-B/GST-TACC3 binding, luminescence; TACC3 fragment carries E629A point mutation. inhibition, % at 9.99 µM. 390,000 compounds, 0.66% hits. AID 623870;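 active = mean inhibition of replicates at least 50% and at least half of replicates each reaching 50%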;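 also: 0% = complete ARNT plus TACC3 wells and 100% = ARNT alone without TACC3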
# * hit, by the source's call; x = no result shown. This excerpt belongs to a sample that is enriched for hits.
SMILES,PDI turbidity,PglD inh,ALR inh,NRP1-CendR mod,ERp5 block,ARNT TACC3 PPI
CCc1sc(N2[C@@H](C#N)[C@@H](c3ccccc3-c3cccc(C)c3)[C@@H]2CO)nc1C,x,x,x,x,-1,x
O=C(Nc1nnc(-c2ccccc2)s1)c1cccc(S(=O)(=O)N2CCOCC2)c1,-5,x,5,-7,x,-5
O=c1cc(CSc2ccc(Cl)cc2)nc(-c2ccccc2)[nH]1,3,x,-1,-10,-2,1
O=C(Cn1cc(C(F)(F)F)ccc1=O)N/N=C/c1ccc(O)cc1,-5,-2,99*,-3,5,-3
CC(=O)Nc1ccc2c(c1)C(=O)N(C)[C@H]1CC[C@@H](CC(=O)NCC3CCCCC3)O[C@H]1CO2,x,-2,x,x,x,-1
NC(=O)C1CCN(c2nc(-c3ccccc3C(F)(F)F)cs2)CC1,4,-2,14,30*,x,-2
Cc1ccc(NC(NC(=O)c2cccnc2)C(Cl)(Cl)Cl)cc1 (stereo unspecified),2,-4,99*,-4,1,-1
COc1ccc(Sc2ccccc2CN(C)C)cc1OC,1,2,8,-2,x,-2
CC(C)(C)c1ccc(C2=CSC3=NCCN23)cc1,2,-2,x,-11,0,3
C[C@H](CO)N1C[C@H](C)[C@H](CN(C)Cc2ccc(C(F)(F)F)cc2)OCCCC[C@H](C)Oc2ccc(NC(=O)CCCN(C)C)cc2C1=O,x,-5,x,x,3,5
COc1cc2c(c(OC)c1OC)C(=O)C(=Cc1ccccc1)O2,9,0,x,26*,7,-4
Cc1ccc(NC(=O)CSc2nc(=O)n(CCN3CCOCC3)c3c2CCCC3)cc1,4,x,-23,2,-1,x
COC(=O)c1nc2n(n1)C(c1ccccc1OC)C1=C(CCCC1=O)N2 (stereo unspecified),1,-7,5,10,x,x
COc1cccc(C2/C(=C(/O)c3ccccc3)C(=O)C(=O)N2CCCC(=O)O)c1 (stereo unspecified),-8,3,x,29*,x,-21
CCOC(=O)N1CCN(C(=O)CCn2c(=S)[nH]c3ccccc3c2=O)CC1,-14,0,x,-7,0,-2
Nc1ncnc2[nH]c(=S)[nH]c12,-8,-1,x,29*,5,-9
Cc1ccc(-c2csc(NC(=O)CSc3nc4ccccc4[nH]3)n2)cc1,-7,x,x,-12,x,0
COCCNC(=O)CSCc1nc(-c2ccc(SC)cc2)oc1C,-1,-2,100*,7,x,-3
Cc1ccc(NC2CCCN(C(=O)c3ccnc(Cl)c3)C2)cc1C (stereo unspecified),2,-4,96*,-3,0,4
Cc1ccc2c(c1)-c1cc(C)nn1C(c1sccc1C)N2 (stereo unspecified),-8,-1,4,27*,x,x
CCOC(=O)N1CCN(C(=O)CCCCn2c(=S)[nH]c3ccsc3c2=O)CC1,0,x,96*,-2,-4,-18
C[C@H](CO)N1C[C@H](C)[C@H](CN(C)C(=O)CCN2CCCCC2)Oc2ncc(C#CCN(C)C)cc2C1=O,x,-2,x,x,-3,-12
CC(=O)c1ccc(N2CCN(c3ccccc3O)CC2)c([N+](=O)[O-])c1,-4,-2,99*,-4,2,6
O=[N+]([O-])c1ccc(Cl)c2cccnc12,-3,x,-24,-12,3,-8
COCC(=O)Nc1ccc2c(c1)C(=O)N(C)[C@H]1CC[C@@H](CC(=O)NCc3ccccc3Cl)O[C@H]1CO2,x,0,x,x,x,-6
SMILES,PDI turbidity,PglD inh,ALR inh,NRP1-CendR mod,ERp5 block,ARNT TACC3 PPI
Cc1ccc(NC(=O)CCC(=O)N/N=C/c2cccs2)cc1,-4,x,-3,-2,0,1
Cc1cc(C(F)(F)F)nn1Cc1n[nH]c(=S)n1-c1ccc(Cl)cc1,-5,-3,11,1,x,4
CCSC1(SCC)N=C(N)C2(C#N)C(c3ccccc3)NC3=C(CCC3)C12C#N (stereo unspecified),-4,-9,96*,-1,x,12
COc1ccc(NC(=O)Nc2ccc3nccnc3c2)cc1,-2,-3,100*,-5,x,-4
COC(=O)c1ccc(C2C(C(=O)c3ccco3)=C(O)C(=O)N2c2cc(C)on2)cc1 (stereo unspecified),-12,-8,18,7,-4,6
O=C(NCCCN1CCCC1=O)Nc1ccc(Cl)cc1Cl,3,12,-11,13,5,-3
Cc1ccccc1-c1ccccc1[C@H]1[C@@H](CO)N(C(=O)c2cccc(F)c2)[C@H]1C#N,x,x,x,x,1,x
CCCN(C)C[C@@H]1Oc2cc(-c3ccc(C)cc3)ccc2S(=O)(=O)N([C@@H](C)CO)C[C@@H]1C,x,5,x,x,-10,4
Cn1c(=O)c(C(=O)CCl)c(N)n(CC2CC2)c1=O,-2,10,18,4,x,-12
COc1ccc(N2CCN(C(=O)CCS(=O)(=O)c3ccc(C)cc3)CC2)cc1,-2,2,88*,7,0,1
CCN(c1ccc(NC(=O)COC(=O)c2ccc3ccccc3n2)cc1)C(C)C,0,2,96*,-20,x,3
O=C(c1noc2c1CCCC2)N1CCN(c2ccc(F)cc2)CC1,-2,x,5,-8,11,-2
COc1cccc(S(=O)(=O)N(C)C[C@H]2Oc3cc(C#CCN(C)C)ccc3S(=O)(=O)N([C@@H](C)CO)C[C@@H]2C)c1,x,15,x,x,-3,-7
Cc1nnc(SCC(=O)Nc2nc(-c3ccc(F)cc3)cs2)[nH]c1=O,-2,x,99*,-10,-4,-8
CC(=O)n1c2ccccc2c2nc(NC(C)C)sc21,-3,7,99*,11,x,-3
Cn1cnc([N+](=O)[O-])c1SCC(=O)NN,9,x,88*,0,1,34
C[C@@H]1CN([C@@H](C)CO)C(=O)c2cc(NC(=O)Cn3cnnn3)ccc2O[C@@H]1CN(C)Cc1ccc(Oc2ccccc2)cc1,x,0,x,x,1,6
CCCCN(c1ccccc1)c1ncnc2nc[nH]c12,7,0,x,4,x,-6
COc1ccc(S(=O)(=O)Nc2ccccc2C(=O)NC2CC2)cc1NC(C)=O,-5,-3,-6,28*,3,-3
C[C@@H]1CN([C@H](C)CO)C(=O)Cc2cc(NS(=O)(=O)c3cccs3)ccc2O[C@H]1CN(C)Cc1ccc(C(=O)O)cc1,x,2,x,x,-6,-15
COc1ccc2c3c(n(C)c2c1)[C@H](CO)N(Cc1cccc(F)c1)CC31CN(C)C1,x,x,x,x,-4,x
O=C1CC(c2ccccc2)Sc2ccccc2N1 (stereo unspecified),-4,1,94*,7,x,0
CCn1c(-c2ccc(C)cc2)n[nH]c1=S,-6,0,10,3,x,-9
